Data as given in PubChem BioAssay (Tox21).
Results filed as inconclusive are left out. The source made the active and inactive calls. Unless noted, calls follow the shape of the dose curve; as a rule, active = well fitted curve in the direction sought with a large enough effect in the repeat runs; inconclusive = weak or mixed curves; inactive = no such curve, though single readings can be large; an effect the other way counts as inactive or inconclusive.

Experiments:
[1] = qHTS assay to identify small molecule antagonists of the estrogen related receptor (ERR) signaling pathway - cell viability counter screen (AID 1224818); also: potency is read from the fitted curve at half-maximal effect;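 also: viability measured after 17.5 h of compound exposure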
Summary of the method: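 Here, ERR cells are plated at 2,000 cells per well, allowed 6 h to attach, and treated with compounds in DMSO for 17.5 h at 37 C. CellTiter-Fluor is then added and fluorescence read after 30 min.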

[2] = qHTS assay to identify small molecule agonists of the estrogen related receptor (ERR) signaling pathway (AID 1224820)
Summary of the method: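 Quantitative HTS of the LOPAC library used NTP ERR reporter cells treated 18 h at 37 C. Signal is luminescence after One-Glo addition and a 30 min room-temperature incubation.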

[3] = system: estrogen-related receptor alpha (ERRalpha) with PGC-1alpha coactivator, human; assay: qHTS assay to identify small molecule antagonists of the estrogen related receptor signaling pathway with the pleiotropic PPARgamma coactivator (PGC) (AID 1224821; calls by dose curve; also: nearly all actives have a fitted effect of over 50% in size; also: potency is read from the fitted curve at half-maximal effect)
Summary of the method: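 Quantitative HTS for antagonism: PGC/ERR cells received compounds after 6 h attachment and were incubated 18 h at 37 C, with luminescence (One-Glo) as the endpoint.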

[4] = qHTS assay to identify small molecule antagonists of the estrogen related receptor signaling pathway with the pleiotropic PPARgamma coactivator (PGC) cell viability counter screen (AID 1224822; also: potency is read from the fitted curve at half-maximal effect;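 also: viability read after 17.5 h compound exposure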)
Summary of the method: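 qHTS format, DMSO compound stocks pin-transferred onto PGC/ERR cells 6 h after plating; 17.5 h exposure at 37 C, then CellTiter-Fluor fluorescence.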

[5] = qHTS assay to identify small molecule agonists of the estrogen related receptor signaling pathway with the pleiotropic PPARgamma coactivator (PGC) (AID 1224823); also: potency is read from the fitted curve at half-maximal effect
Summary of the method: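 Cell-based luciferase assay in the NTP-supplied PGC/ERR line, 2,000 cells/well; 18 h compound exposure at 37 C, luminescence after One-Glo.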

[6] = qHTS assay to identify small molecule antagonists of the estrogen related receptor (ERR) signaling pathway (AID 1224819; also: nearly all actives have a fitted effect of over 50% in size; also: potency is read from the fitted curve at half-maximal effect)
Summary of the method: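 LOPAC library screened for antagonism as reduced One-Glo luminescence in ERR reporter cells (2,000/well). Compounds were added after 6 h pre-incubation and left 18 h at 37C; reading followed a 30 min room-temperature reagent step.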

Measured: Potency

OCc1ccc(-c2nn(Cc3ccccc3)c3ccccc23)o1
inactive: [1] | [2] | [3] | [4] | [5]

Nc1nc(Cl)nc2c1ncn2[C@@H]1O[C@H](COP(=O)(O)OP(=O)(O)OP(=O)(O)O)C(O)[C@H]1O (some centres not stated)
inactive: [1] | [2] | [3] | [4]
active: [5] 1.33 µM

O=c1[nH]c(=S)[nH]c(-c2ccccc2)c1Cc1c(O)ccc2ccccc12
inactive: [1] | [2] | [3] | [4] | [5]

CC(C)(C)[C@]1(O)CCN2C[C@H]3c4ccccc4CCc4cccc(c43)[C@@H]2C1
inactive: [1] | [2] | [4] | [5]
active: [3] 17.4 µM

O=c1ccc2ccc(O)c(O)c2o1
inactive: [1] | [2] | [3] | [4] | [5]

CCc1ccc2c(-c3cccc(Cl)c3)nc(=O)n(CC)c2n1
inactive: [1] | [2] | [3] | [4]

Fc1ccc2[nH]c(CN3CCN(c4ccccn4)CC3)cc2c1
inactive: [1] | [2] | [3] | [4] | [5]

COc1ccccc1N1CCN(CCN2C(=O)CC3(CCCC3)CC2=O)CC1
inactive: [1] | [2] | [3] | [4] | [5]

CC(/C=C/c1cccc(Oc2ccc(F)cc2)c1)N(O)C(N)=O (configuration not stated)
inactive: [1] | [2] | [3] | [4] | [5]

CO/N=C(\C(=O)N[C@@H]1C(=O)N2C(C(=O)O)=C(COC(C)=O)CS[C@H]12)c1csc(N)n1 (stereo in doubt)
inactive: [1] | [6] | [4]

Clc1ccc(N2CCN(Cc3c[nH]c4ncccc34)CC2)cc1
inactive: [1] | [2] | [3] | [4] | [5]

O=C1NC(c2cccc([N+](=O)[O-])c2)=CCN1c1ccccc1O
inactive: [1] | [2] | [3] | [4] | [5]

CNC(=O)[C@H]1O[C@@H](n2cnc3c(NCc4cccc(I)c4)ncnc32)[C@H](O)C1O (some centres not stated)
inactive: [1] | [2] | [3] | [4]
active: [5] 0.944 µM

CN(C)c1nc(N)c(C(=O)N=C(N)N)nc1Cl
inactive: [1] | [6] | [4] | [5]

c1ccc(CN2CCC3(CCCc4ccccc43)CC2)cc1
inactive: [1] | [2] | [3] | [4] | [5]

Nc1nc(SCc2ccc([N+](=O)[O-])cc2)c2ncn([C@@H]3O[C@H](CO)C(O)[C@H]3O)c2n1 (some centres not stated)
inactive: [1] | [2] | [3] | [4] | [5]

OC1(c2ccc(Cl)cc2)CCN(Cc2c[nH]c3ccccc23)CC1
inactive: [1] | [2] | [3]

CC(C)COC(=O)OCN1C(=O)CN(CCN2CC(=O)N(COC(=O)OCC(C)C)C(=O)C2)CC1=O
inactive: [1] | [6] | [4] | [5]

O=C(Nc1nc2ccccc2n1CCN1CCOCC1)c1cccc([N+](=O)[O-])c1
inactive: [1] | [2] | [3] | [4] | [5]

CC(C)(CO)Cc1cc(C(C)(C)C)c(O)c(C(C)(C)C)c1
inactive: [1] | [2] | [3] | [4] | [5]

OC[C@H]1O[C@@H](n2cnc3cncnc32)[C@H](O)[C@@H]1O
active: [3] 15 µM
inactive: [1] | [2] | [4]

Cn1c(=O)c2[nH]c(C3CCCC3)nc2n(C)c1=O
inactive: [1] | [2] | [3] | [4] | [5]

CSc1ccccc1N1CCN(CCCCCC(=O)NC2CCCc3ccccc32)CC1 (configuration not stated)
active: [1] 10.2 µM | [6] 16.2 µM
inactive: [5]

Nc1nc(OCC2CCCCC2)c2[nH]cnc2n1
inactive: [1] | [2] | [3] | [4]

COc1ccc(-c2cc(=O)c3c(O)c(OC)c(OC)cc3o2)cc1O
inactive: [1] | [2] | [3] | [4]

COc1cc2c(cc1O)CC[C@@H]1[C@@H]2CC[C@]2(C)[C@@H](O)CC[C@@H]12
inactive: [1] | [2] | [3] | [4] | [5]

O=C(O)c1ccccc1Nc1ccccc1
inactive: [1] | [2] | [3] | [4] | [5]

Nc1nc2ccc(Cl)cc2c2nc(-c3ccco3)nn12
inactive: [1] | [2] | [3] | [4] | [5]

O=c1ccc2c(OCCCCc3ccccc3)c3ccoc3cc2o1
inactive: [1] | [2] | [3] | [4] | [5]

COc1cc2nc(N3CCCN(C)CC3)nc(NC3CCN(Cc4ccccc4)CC3)c2cc1OC
inactive: [2]
active: [1] 24.6 µM | [3] 28.7 µM | [4] 10.6 µM
